Screens (PubChem)
BL2 CD40 inh: inhibitors of CD40-induced NF-kB signaling, primary screen, BL2 cells, luciferase reporter, single point; inhibition, % at 10 µM; 83,000 tested, 0.94% active; CD40L-induced, 4 h; AID 1053188, 2014;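 active means mean inhibition of at least 50% with a set share of replicates also reaching that level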;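 further: 0% = neutral control wells and 100% = IKK inhibitor VII at 50 µM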
Starred values were filed as active, the others as inactive; + = active, no number; [ ] = dose if it differs, or a comment. This is one part of a sample in which hits are shown more often than they occur.

SMILES	BL2 CD40 inh
CCCNC(=O)N1[C@H](CN(C)C(C)=O)[C@H](c2ccc(C3=CCCC3)cc2)[C@@H]1CO	6
COc1ccccc1NC(=O)N(C)C[C@@H]1OCc2ccccc2-c2c(n(C)c3ccccc23)C(=O)N([C@H](C)CO)C[C@H]1C	6
O=C(c1ccc(-c2nc3ccccc3s2)s1)N1CCOCC1	88*
O=C(N[C@@H]1CC[C@H](CC(=O)N2CCOCC2)O[C@H]1CO)c1cccc(F)c1	10[25 µM]
C[C@@H]1CN([C@@H](C)CO)C(=O)c2c(c3ccccc3n2C)-c2ccccc2CO[C@H]1CN(C)Cc1cccc(C(F)(F)F)c1	78*[25 µM]
O=C(Nc1nc2ccccc2s1)c1ccc(F)cc1	-80
CCOC(=O)Cn1cnc2c(sc3nc(C)cc(C)c32)c1=O	-75
CN1C(=O)c2cc(NC(=O)Cc3cccs3)ccc2OC[C@@H]2O[C@@H](CC(=O)NCCc3ccncc3)CC[C@@H]21	-5[25 µM]
COCCCNc1ccn2nc(-c3cc(OC)c(OC)c(OC)c3)cc2n1	1
CC(=O)N1[C@H](CO)[C@H](c2ccccc2)[C@H]1CN(CC(C)C)C(=O)c1ccccn1	-8[25 µM]
C[C@H]1CN([C@@H](C)CO)C(=O)c2c(c3ccccc3n2C)-c2ccccc2CO[C@@H]1CN(C)S(=O)(=O)c1ccc([N+](=O)[O-])cc1	50*[25 µM]
C[C@H]1CN([C@@H](C)CO)C(=O)c2ccccc2-c2ccccc2CO[C@H]1CN(C)S(=O)(=O)c1cccc(F)c1	3
CN(C[C@@H]1N[C@H](CO)[C@H]1c1ccccc1)C(=O)c1ccccn1	-11[25 µM]
O=C(N1CCN(CCO)CC1)N1c2ccccc2CCc2ccccc21	3
O=C1C(=NO)CCc2ccccc21	35*
C/C=C/c1ccc(C2[C@H]3CNC[C@@H]2N3Cc2cc(-c3ccccc3)on2)cc1 (some centres undefined)	-26[25 µM]
COc1ccc(NC(=O)Nc2nc(C(N)CC(C)C)cs2)cc1 (centres undefined)	2
CN1c2ccc(C#Cc3cccnc3)cc2[C@@H]2[C@@H](CCN2C(=O)C2CCCCC2)[C@H]1CO	-8[25 µM]
C[C@H]1CN([C@@H](C)CO)C(=O)c2ccccc2-c2ccccc2CO[C@H]1CN(C)Cc1ccccc1C(F)(F)F	33[25 µM]
COc1ccc(/C=C\c2nc(=O)c3ccccc3o2)cc1	46*
COc1ccc(-c2ccc([C@H]3[C@@H](C#N)N(C(=O)NC(C)C)[C@H]3CO)cc2)cc1	-8[25 µM]
CN1[C@@H]2Cn3c(ccc(-c4cccnc4)c3=O)[C@H]1[C@@H](C(=O)N1CCC(Cc3ccccc3)CC1)[C@@H]2CO	-2[25 µM]
N#C[C@H]1[C@@H](c2ccccc2)[C@H](CO)N1C(=O)c1cccnc1	2
O=C(Nc1ccccc1)N1CC(=O)N2[C@H](CO)[C@@H](c3ccc(C#CC4CCCCC4)cc3)[C@H]2C1	54*[25 µM]
COCC(=O)N1CC2(CCN(Cc3ccccc3)CC2)c2c([nH]c3cc(OC)ccc23)[C@@H]1CO	-10[25 µM]
SMILES	BL2 CD40 inh
O=C(c1ccncc1)N1CC[C@@H]2[C@@H](CO)Nc3ccc(-c4ccc(F)cc4)cc3[C@@H]21	+[25 µM]
CCS(=O)(=O)Nc1ccc2c(c1)C(=O)N(C)[C@H]1CC[C@@H](CC(=O)N3CCN(C)CC3)O[C@H]1CO2	3[25 µM]
C[C@@H]1CN([C@@H](C)CO)C(=O)c2c(c3ccccc3n2C)-c2ccccc2CO[C@@H]1CN(C)C(=O)Nc1cccc(C(F)(F)F)c1	24[25 µM]
C/C=C/c1ccc([C@H]2[C@@H](CO)N(C(=O)CC)[C@H]2CN(C)Cc2cncnc2)cc1	-1[25 µM]
Cc1ccccc1S(=O)(=O)N1[C@@H](C#N)[C@@H](c2ccc(-c3ccc(F)cc3)cc2)[C@@H]1CO	2[25 µM]
O=C(NC1CCCCNC1=O)c1ccccc1 (centres undefined)	-11
CCS(=O)(=O)N1CC(=O)N2[C@H](CO)[C@@H](c3ccc(-c4ccccc4F)cc3)[C@H]2C1	23
COc1ccc(NC(=O)N2CCCCN3[C@@H](CO)[C@@H](c4ccc(C#Cc5ccccn5)cc4)[C@@H]3C2)cc1	-8[25 µM]
COc1ccc(NC(=O)N(C)C[C@H]2OCc3ccccc3-c3c(n(C)c4ccccc34)C(=O)N([C@@H](C)CO)C[C@@H]2C)cc1	-5
Cc1ccc(S(=O)(=O)N(C)C[C@H]2OCCCC[C@H](C)Oc3ccc(NS(=O)(=O)c4ccc(F)cc4)cc3C(=O)N([C@H](C)CO)C[C@H]2C)cc1	10
NCC(O)COCCC12CC3CC(CC(C3)C1)C2 (centres undefined)	15
C[C@@H]1CN([C@@H](C)CO)C(=O)c2ccccc2-c2ccccc2CO[C@H]1CN(C)Cc1ccccc1C(F)(F)F	66*[25 µM]
O=C(Nc1ccccn1)c1ccc2nc(-c3ccccc3)c(-c3ccccc3)nc2c1	-3
C[C@H](CO)N1C[C@H](C)[C@@H](CN(C)C(=O)Nc2ccc(F)cc2)Oc2c(NS(=O)(=O)c3cn(C)cn3)cccc2C1=O	-4[25 µM]
COc1ccc(CN(C)C[C@H]2Oc3ccc(NC(=O)Cc4cn(C)c5ccccc45)cc3CC(=O)N([C@@H](C)CO)C[C@@H]2C)cc1	6
O=C(NC1Cc2ccccc2C1)[C@H]1N[C@H]2c3ccc(C4=CCCC4)c(=O)n3C[C@H]2[C@@H]1CO	1[25 µM]
C[C@@H]1CN([C@@H](C)CO)C(=O)c2c(c3ccccc3n2C)-c2ccccc2CO[C@H]1CN(C)S(=O)(=O)c1ccccc1	18
C[C@H]1CN([C@@H](C)CO)C(=O)c2c(c3ccccc3n2C)-c2ccccc2CO[C@@H]1CN(C)Cc1cccc(C(F)(F)F)c1	61*[25 µM]
CC1CNCCN1S(=O)(=O)c1cccc2cnccc12 (centres undefined)	32*
Cc1c(CCOC(=O)c2ccccc2)sc[n+]1Cc1ccccc1	-2
CNC[C@@H]1Oc2ccc(NC(=O)NC(C)C)cc2CC(=O)N(C)C[C@H]1C	-5
CCN(CC)CCCNc1nc2ccccc2c2[nH]c3ccc(OC)cc3c12	103*
CN1c2ccc(C#Cc3cccnc3)cc2[C@@H]2[C@@H](CCN2C(=O)CN2CCOCC2)[C@H]1CO	11[25 µM]
COCC(=O)N1CCC2(CC1)CN[C@@H](CO)c1c2c2ccc(OC)cc2n1C	-3[25 µM]
CCCN1[C@@H]2c3ccc(-c4cccc(F)c4)c(=O)n3C[C@H]1[C@H](CO)[C@H]2C(=O)N(C)C	-1[25 µM]
SMILES	BL2 CD40 inh
CO[C@@H](CN(C)S(=O)(=O)c1ccc(Cl)cc1)[C@@H](C)CN(Cc1ccccc1Cl)[C@H](C)CO	2
C/C=C/c1ccccc1[C@H]1[C@H](C#N)N(C(=O)c2cccnc2)[C@H]1CO	-2[25 µM]
COc1ccc(OCc2cccc(C(=O)NN)c2)cc1	25*
CC(C)(C)[S@](=O)N1Cc2cc(C(=O)NCC(F)(F)F)nc(-c3cccc(-c4cccc(F)c4)c3)c2[C@@H]1CCO	80*[25 µM]
CC(=O)N1C[C@@H]2C(c3ccc(Br)cc3)[C@H](C1)N2C(C)=O (some centres undefined)	-3
O=C1OC(OC(=O)c2cccnc2Nc2cccc(C(F)(F)F)c2)c2ccccc21 (centres undefined)	85*[25 µM]
C[C@@H]1CN([C@H](C)CO)C(=O)c2c(c3ccccc3n2C)-c2ccccc2CO[C@@H]1CN(C)C(=O)Nc1cccc(C(F)(F)F)c1	20[25 µM]
O=C(Nc1ccccc1F)N1C[C@H]2[C@@H](c3ccccc31)[C@@H](CO)N2C(=O)C1CCCCC1	-9[25 µM]
CC1(C)CC[C@]2(C(=O)n3ccnc3)CC[C@]3(C)[C@H](C(=O)C=C4[C@@]5(C)C=C(C#N)C(=O)C(C)(C)[C@@H]5CC[C@]43C)[C@@H]2C1	92*
N#C[C@@H]1[C@H](c2ccc(C3=CCCCC3)cc2)[C@H](CO)N1C(=O)NC1CCCCC1	15
CCCn1c(C)cc(C(=O)Cn2nnc3ccccc3c2=O)c1C	24
CC1(C)CC(NCc2ccncc2)CC(C)(C)N1	5
O=S(=O)(Nc1ccccc1)c1ccc(S(=O)(=O)N2CCCC2)cc1	2
CN1CCN(C(=O)C[C@@H]2CC[C@@H]3[C@H](COc4ccc(NC(=O)C5CCCC5)cc4C(=O)N3C)O2)CC1	5
O=S(=O)(c1cccc2cnccc12)N1CCCNCC1	-6[25 µM]
C/C=C/c1cnc2c(c1)C(=O)N([C@H](C)CO)C[C@H](C)[C@@H](CN(C)C(=O)C1CCOCC1)O2	-3[25 µM]
O=C(N[C@@H]1CC[C@H](CC(=O)N2CCOCC2)O[C@@H]1CO)c1cccc(F)c1	-1[25 µM]
COc1ccc2c3c(n(C)c2c1)[C@H](CO)N(CC1CC1)CC31CCN(S(=O)(=O)c2cccs2)CC1	-3[25 µM]
CC(=O)c1cccc(NC(=O)N2CCCc3ccccc32)c1	-23
COc1ccc(C(=O)/C=C/C(=O)N(CC(=O)NC2CCCCC2)Cc2ccc(F)cc2)c(O)c1	38*
O=C(CS(=O)(=O)c1ccc(F)cc1)N1CCN(c2ccccc2)CC1	-22
C[C@@H]1CCCCO[C@H](CN(C)Cc2ccc(C(F)(F)F)cc2)[C@@H](C)CN([C@@H](C)CO)C(=O)c2cc(NC(=O)Nc3cccc4ccccc34)ccc2O1	51*[25 µM]
CC(=O)NCCc1ccc(C(=O)COC(=O)c2ccco2)cc1	-1
